Hits are enriched below; roughly 7.7% of the tested compounds scored in any of these assays.
RE007 growth inh: qHTS Assay for Inhibitors of the HIV-1 protein Vpr; S. pombe RE007 Vpr strain, BacTiter-Glo ATP luminescence, 24 h; Potency, µM (highest dose often 92.2 µM), usual class: inhibitors; 0.21% of 360,000 active; active means well fitted falling curve with a large enough effect; inconclusive means small, poorly fitted or top-dose-only effect; inactive means no such curve, though single readings can be large or run the other way; further: nearly all actives have a fitted effect of over 50% in size
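Fission yeast RE007 carrying one integrated HIV-1 vpr copy, seeded at OD 0.01 in PMG+AL medium with 23 nL pinned compound. Grown 24 h at 30 degrees; viability read by BacTiter-Glo luminescence after 5 min.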
HCMV inh: qHTS Assay for inhibitors of the human cytomegalovirus (HCMV); HFF cells, HCMV-luciferase reporter, 72 h; stronger effect = lower value; activity change, negative = inhibition, % at 57.5 µM; 4.5% of 410,000 active; in the data active means activity change below about -60%; inconclusive means no clear call, values can overlap the other calls; inactive means above about -39%
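HFF cells seeded 16 h at 37C, treated with compounds, infected with luciferase-reporter HCMV at MOI 1 PFU/cell; luciferase read at 72 h post infection, normalized to buffer-only and Salinomycin controls.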
FMDV inh: High Throughput Screening for Foot and Mouth Disease Virus Antivirals; FMDV antiviral cell-based qHTS; Potency, µM (titrated, usually from 57.9 µM), actives largely listed as inhibitors; 1.2% of 410,000 active; calls by dose curve; tested in HEK293T cells; further: read-out not given here; nearly all actives have a fitted effect of over 45% in size
Giardia FBPA inh: qHTS Assay for Inhibitors of Fructose-1,6-bisphosphate Aldolase from Giardia Lamblia; purified Giardia FBPA; Potency, µM (top dose mostly 59.6 µM), hits mostly inhibitors; 0.71% of 290,000 active; further: nearly all actives have a fitted effect of over 55% in size
Target sequence (A8B2U2 whole entry, looked up): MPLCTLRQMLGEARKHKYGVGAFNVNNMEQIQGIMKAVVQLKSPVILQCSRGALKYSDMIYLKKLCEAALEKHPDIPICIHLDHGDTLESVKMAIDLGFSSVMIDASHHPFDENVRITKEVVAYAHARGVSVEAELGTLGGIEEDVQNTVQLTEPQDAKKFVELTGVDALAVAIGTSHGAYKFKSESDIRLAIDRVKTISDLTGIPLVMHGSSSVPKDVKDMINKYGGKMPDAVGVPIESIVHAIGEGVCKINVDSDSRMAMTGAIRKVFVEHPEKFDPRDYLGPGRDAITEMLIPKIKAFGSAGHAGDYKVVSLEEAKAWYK
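40 nM FBPA preincubated 10 min at RT with compound (up to 57.5 uM final), then substrate plus GAPDH/TPI/NAD/arsenate coupling and diaphorase/resazurin added. Fluorescence read after 20 min at RT, 525/598 nm.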
Sm TGR inh: qHTS Assay for the Inhibitors of Schistosoma Mansoni Peroxiredoxins; Schistosoma mansoni thioredoxin glutathione reductase (TGR), Q962Y6; purified TGR, DTNB reduction, TNB absorbance 405 nm; Potency, µM (doses to about 114 µM), hits mostly inhibitors; 3% of 360,000 active; AID 485364, 2010; further: nearly all actives have a fitted effect of over 60% in size
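First, TGR (20 nM dispensed) and NADPH were mixed with compound. Second, a 15 min room-temperature incubation followed. Third, further NADPH and then DTNB were added to start the reaction. Finally, TNB absorbance was monitored kinetically.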
TbPYK inhibitor: qHTS of Trypanosoma Brucei Inhibitors; 0.12% of 410,000 active; TbPYK enzyme, Kinase-Glo Plus ATP luminescence, 45 min; AID 624173, 2012; pyruvate kinase (Trypanosoma brucei), Q57TT1; Potency, µM (top dose mostly 76.8 µM), hits mostly inhibitors; further: nearly all actives have a fitted effect of over 50% in size
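Enzyme and substrate buffer are dispensed first and compound is pin-transferred. ADP at 130 uM final then starts the reaction, which runs 45 min at room temperature. Detection reagent is added for 10 min before luminescence is imaged.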
A number is an active result; . = inactive; ? = inconclusive; / = not tested or not shown; + = active, no number; ! = not confirmed by another sample; [ ] = another dose, or the depositor's remark. Unless noted, the call rests on the fitted dose curve; in most records, active means well fitted curve in the direction sought with a large enough effect; inconclusive means small, poorly fitted or top-dose-only effect, or another doubt; inactive means no such curve, though single readings can be large; an effect the other way counts as inactive or inconclusive.

SMILES	RE007 growth inh	HCMV inh	FMDV inh	Giardia FBPA inh	Sm TGR inh	TbPYK inhibitor
CCOc1ccc(NC(=O)c2ccc(OCC3CCCO3)cc2)cc1S(=O)(=O)N(CC)CC (stereo not given)	.	.	?	/	.	.
Cc1cc(/C=N/n2cnnc2)c(C)n1-c1ccc(OCc2ccc(F)cc2)cc1	.	-86.3	/	.	.	.
CCCC(O)(c1ccc(CC)cc1)C(CN1CCOCC1)c1ccccc1 (stereo not given)	.	-69.2	?	.	.	.
COc1cc(C)c(CN2CCC3(CCC(CNC(=O)c4ccnn4C)O3)CC2)cc1C (stereo not given)	/	/	.	/	/	/
Cc1cc(C)cc(N2C(=O)CC(c3ccccc3)CC2=O)c1	.	.	.	/	.	.
Cc1cc2nc3c(=O)[nH]c(=O)nc-3n(C)c2cc1C=O	/	/	15.8µM	?	/	/
COc1cccc(-c2nn(C)c3sc(C(=O)NCc4ccc(OC)cc4OC)cc23)c1	/	.	.	/	.	.
CN1CCN(S(=O)(=O)c2ccc(Sc3nnnn3-c3ccccc3)c([N+](=O)[O-])c2)CC1	.	.	20µM	.	7.08µM	.
O=C(NNC(=O)c1ccccc1OCc1ccc(F)cc1)c1ccccc1O	.	-94.8	.	/	.	.
O=C(NC(N1CCCCCC1)C(Cl)(Cl)Cl)c1ccccc1Cl (stereo not given)	.	.	.	.	?	.
O=C(CSc1nnc(-c2ccc(F)cc2)o1)Nc1ccc(S(=O)(=O)N2CCCCCC2)cc1	.	-84	/	.	.	.
COc1ccccc1NS(=O)(=O)c1cc(NC(=O)c2ccc3ccccc3n2)ccc1Cl	.	.	.	.	.	.
Nc1n[nH]c2cc(=O)n(-c3cccc(C(F)(F)F)c3)nc12	.	?	.	.	22.4µM	.
CCCCNC(=S)N(C)/N=C/c1c(F)cccc1F	.	-90	.	.	.	.
NC(N)=NS(=O)(=O)c1ccc(NC(=S)NC(=O)c2ccc3c(c2)OCO3)cc1	.	.	.	.	?	.
CCN=C1NN=C(c2cc(C)n(Cc3ccco3)c2C)CS1	.	-84	0.079µM	.	.	.
O=C1CC(c2nc3ccccc3[nH]2)CN1c1cccc(C(F)(F)F)c1 (stereo not given)	.	-96	?	.	.	.
Cc1ccc(-c2nc(CS(=O)CC(=O)NCc3ccc(F)cc3)c(C)o2)cc1 (stereo not given)	.	.	.	/	.	.
Cc1ccc(-c2nc(CS(=O)CC(=O)NCc3ccccn3)c(C)o2)cc1 (stereo not given)	.	.	.	.	56µM	.
CC(C(=O)Nc1nc(-c2ccc(F)cc2)cs1)N1C(=O)C2CC=CCC2C1=O (stereo not given)	.	.	28.2µM	/	.	.
CCCN1C(=O)C[C@H](S(=O)(=O)c2ccccc2)[C@H]1c1ccc(C#N)cc1	/	.	/	/	/	/
Cc1c(C)n(Cc2ccccc2)c2ccc(C(=O)NCc3ccccc3F)cc12	/	+	.	/	.	.[15.4 µM]
O=C1NC(c2cc3ccccc3nc2Cl)Nc2ccccc21 (stereo not given)	.	.	?	.	.	.
CSc1ccc(CCNC(=O)c2sc3ncccc3c2-n2cccc2)cc1	/	.	?	/	.	.
COc1ccccc1/C=C/C(=O)NC(=S)NCC1CCCO1 (stereo not given)	.	-62	.	.	.	.
SMILES	RE007 growth inh	HCMV inh	FMDV inh	Giardia FBPA inh	Sm TGR inh	TbPYK inhibitor
C=CCNc1oc(-c2cccs2)nc1S(=O)(=O)c1ccccc1	.	.	.	.	.	.
Cc1cccn2c(CNCC3(c4ccccc4)CCCC3)c(C(=O)N3CCOCC3)nc12	.	-101	.	.	.	.
O=C(NCCN1CCC2(CC1)C(=O)NCN2c1cccc(F)c1)c1ccc2ccccc2c1	.	-101	.	/	/	.
Cc1sc2ncnc(N3CCC(C(=O)NNC(=O)COc4ccccc4F)CC3)c2c1C	.	.	25µM	/	.	.
Cc1cc(N=NC(=O)c2ccccc2O)c2ccccc2c1O	.	-72.7	.	?	.	.
O=C(NCc1ccco1)/C(=C\c1ccco1)NC(=O)c1cccs1	.	.	.	.	28µM	.
O=C(c1ccccc1Cc1ccccc1)N1CCN(S(=O)(=O)c2ccc(F)cc2)CC1	.	.	.	/	.	.
CCC1(C2CCN(C(=O)c3cc4ccccc4o3)CC2)NC(=O)N(CCc2scnc2C)C1=O (stereo not given)	/	/	.	/	/	/
Cc1nc(N=Nc2cc([N+](=O)[O-])ccc2Cl)c(COP(=O)(O)O)c(C=O)c1O	/	/	.	22.3µM	/	/
COc1cccc(CNc2nc(NCc3ccccc3)nc3ccsc23)c1	?	-102.1	?	/	/	.
C=C(C)C(=O)C1CCCCC1	/	/	/	.	/	/
Nc1nc(N)c2nc(CNc3ccc(C(=O)N[C@@H](CCC(=O)O)C(=O)O)cc3)cnc2n1	/	/	.	/	/	/
O=c1c([N+](=O)[O-])c(N2CCOCC2)c2ccccc2n1Cc1ccccc1	.	-67	?	.	.	.
Nc1nc(Cl)c2ncn(C3OC(CO)C(O)C3O)c2n1 (stereo not given)	.	.	.	.	.	.
Cc1onc(-c2ccccc2Cl)c1C(=O)OCC(=O)N1CCC(C)CC1	.	.	.	/	/	.
CN(C)C(=O)CSc1nc2ccc(N3C(=O)c4ccccc4C3=O)cc2s1	.	-65	.	.	.	.
CCC(C)[C@H]1CNC(=S)N1CCc1cccc2ccccc12 (stereo not given in full)	.	.	.	.	.	.
Cc1nnsc1Sc1ccccc1C(=O)O	.	.	.	.	.	.
Cn1cnnc1Sc1cc(N2CCN(S(=O)(=O)c3ccccc3)CC2)ccc1[N+](=O)[O-]	.	.	.	.	.	.
CCOC(=O)c1c(-c2ccc(C)o2)csc1NC(=O)CSc1nnc(C)s1	.	.	/	.	?	.
O=C(Nc1ccc(/C=C/c2ccc(NC(=O)c3cc(S(=O)(=O)O)c4cccnc4c3O)cc2S(=O)(=O)O)c(S(=O)(=O)O)c1)c1cc(S(=O)(=O)O)c2cccnc2c1O	/	/	/	/	/	.
CC(=O)Oc1ccc2c(c1)CC[C@@H]1[C@@H]2CC[C@]2(C)[C@@H](O)CC[C@@H]12	/	/	.	/	/	/
Cc1cc[n+](CC(=O)c2ccc3c(c2)OCCO3)cc1	.	.	.	.	.	.
Cc1ccc(-n2ncc3c2CCCC3NC(=O)c2ccoc2)cc1C (stereo not given)	.	?	.	.	.	.
Cc1c(C(=O)C(=O)NCCC2=CCCCC2)c2ccccc2n1C	.	-62	.	.	.	.
NC(=O)c1sc2nc3c(c(-c4ccco4)c2c1N)CCCC3	.	-64	?	.	.	.
COc1ccc(C(=O)N/C(=C/c2ccco2)C(=O)NCc2ccco2)cc1	.	.	.	.	?	.
